For 14 molecules, composite z-score and z-score results are on record in PubChem BioAssay.

For assay [1], the system named is PRMT1 (protein arginine N-methyltransferase 1). The assay can be described thus: small molecules binding arginine methyltransferase PRMT1 – biochemical, small-molecule microarray, 635 nm fluorescence, primary screen (AID 1088).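 Also: binding of Prmt1 protein to compounds spotted on small-molecule microarray slides.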 As to conditions: higher = more signal.
A short description of assay [2]: growth effects on S. cerevisiae YJM789 – YJM789 clinical isolate, OD600, 24 h, basal, primary screen (AID 1089).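 Also: growth of clinical yeast isolate S. cerevisiae YJM 789 seeded 1000 cells per well; test concentration not given here.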 The conditions noted are these: higher = more signal, called active from +8 up or from −8 down.
Assay [3] is described as follows: S. pombe growth modifiers, basal conditions – strain 972, OD600, 24 h, no modulator, primary screen (AID 1090).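 Also: basal condition with compound alone and no growth modifier present; test concentration not given here.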 The conditions noted are these: S. pombe 972 growth, higher = more signal, called active from +8 up or from −8 down.
Assay [4] can be described thus: budding yeast growth modifiers under rapamycin – strain BY4716, OD600, 96 h, primary screen (AID 1091). Also: test concentration not given here. As to conditions: S. cerevisiae BY4716 + rapamycin, higher = more signal, called active from +8 up or from −8 down.
Assay [5] has as its target Torsin-1A-interacting protein 2 (Homo sapiens) (UniProt Q8NFQ8). Kind of assay: small molecules binding lysate-expressed LULL1 – cell lysate, human LULL1 lysate, 635/667 nm fluorescence, primary screen (AID 1092).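 Also: probe is lysate of COS7 cells overexpressing human LULL1; score merges per-feature 667 nm fluorescence with signal-to-noise.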 The conditions noted are these: small-molecule microarray, hLULL1 lysate binding, 635 nm fluorescence; higher = more signal.
Assay [6] is described as follows: optical density change of DRC41 E. coli – strain DRC41, OD650, 24 h, E. coli filamentation project, primary screen (AID 1093).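 Also: MC1000 strain lacking acrAB efflux and sulA so SOS filamentation is blocked; test concentration not given here.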 The conditions noted are these: E. coli DRC41 growth, higher = more signal, called active from +8 up or from −8 down.
Assay [7] in a line: probe aLefty2 binding to arrayed compounds – biochemical, biotinylated probe, 635/667 nm fluorescence, primary screen (AID 1094).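 Also: score merges spot fluorescence near 667 nm with spot signal-to-noise ratio.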 As to conditions: small-molecule microarray, higher = more signal.
Assay [8] relates to Noggin (protein binding on small-molecule microarray). Kind of assay: small molecules binding Noggin protein – biochemical, 635/667 nm fluorescence, primary screen (AID 1095).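 Also: score merges 667 nm feature fluorescence with signal to noise over triplicate slides.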 The conditions noted are these: 635 nm fluorescence, higher = more signal.
Assay [9] concerns the target Neurogenic locus notch homolog protein 3 (Homo sapiens) (UniProt Q9UM47). Kind of assay: small molecules binding NOTCH3 protein – biochemical, 635/667 nm fluorescence, primary screen (AID 1096). As to conditions: small-molecule microarray, 635 nm fluorescence, higher = more signal.
A short description of assay [10]: probe aEGFR binding to arrayed compounds – biochemical, biotinylated probe, 635/667 nm fluorescence, primary screen (AID 1097).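 Also: probe is a biotinylated anti-EGFR antibody binding compounds printed on slides; score combines fluorescence near 667 nm and signal to noise of each spot.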 The conditions noted are these: small-molecule microarray, higher = more signal.

Activity calls are given as the source filed them.

Sequence of Torsin-1A-interacting protein 2 (Homo sapiens) (Q8NFQ8 whole entry, looked up): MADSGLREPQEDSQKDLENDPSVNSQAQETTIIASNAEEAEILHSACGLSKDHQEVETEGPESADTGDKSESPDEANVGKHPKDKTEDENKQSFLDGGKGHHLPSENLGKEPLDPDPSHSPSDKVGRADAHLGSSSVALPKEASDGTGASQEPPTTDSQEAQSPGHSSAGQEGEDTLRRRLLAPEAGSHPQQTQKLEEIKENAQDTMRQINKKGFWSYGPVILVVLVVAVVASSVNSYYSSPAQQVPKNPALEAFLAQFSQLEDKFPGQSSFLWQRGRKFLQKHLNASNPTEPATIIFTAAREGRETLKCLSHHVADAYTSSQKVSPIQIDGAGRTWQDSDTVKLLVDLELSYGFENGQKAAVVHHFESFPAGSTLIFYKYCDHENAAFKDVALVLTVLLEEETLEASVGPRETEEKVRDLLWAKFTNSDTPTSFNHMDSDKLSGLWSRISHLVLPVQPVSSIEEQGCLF
Sequence of Neurogenic locus notch homolog protein 3 (Homo sapiens) (Q9UM47 whole entry, looked up): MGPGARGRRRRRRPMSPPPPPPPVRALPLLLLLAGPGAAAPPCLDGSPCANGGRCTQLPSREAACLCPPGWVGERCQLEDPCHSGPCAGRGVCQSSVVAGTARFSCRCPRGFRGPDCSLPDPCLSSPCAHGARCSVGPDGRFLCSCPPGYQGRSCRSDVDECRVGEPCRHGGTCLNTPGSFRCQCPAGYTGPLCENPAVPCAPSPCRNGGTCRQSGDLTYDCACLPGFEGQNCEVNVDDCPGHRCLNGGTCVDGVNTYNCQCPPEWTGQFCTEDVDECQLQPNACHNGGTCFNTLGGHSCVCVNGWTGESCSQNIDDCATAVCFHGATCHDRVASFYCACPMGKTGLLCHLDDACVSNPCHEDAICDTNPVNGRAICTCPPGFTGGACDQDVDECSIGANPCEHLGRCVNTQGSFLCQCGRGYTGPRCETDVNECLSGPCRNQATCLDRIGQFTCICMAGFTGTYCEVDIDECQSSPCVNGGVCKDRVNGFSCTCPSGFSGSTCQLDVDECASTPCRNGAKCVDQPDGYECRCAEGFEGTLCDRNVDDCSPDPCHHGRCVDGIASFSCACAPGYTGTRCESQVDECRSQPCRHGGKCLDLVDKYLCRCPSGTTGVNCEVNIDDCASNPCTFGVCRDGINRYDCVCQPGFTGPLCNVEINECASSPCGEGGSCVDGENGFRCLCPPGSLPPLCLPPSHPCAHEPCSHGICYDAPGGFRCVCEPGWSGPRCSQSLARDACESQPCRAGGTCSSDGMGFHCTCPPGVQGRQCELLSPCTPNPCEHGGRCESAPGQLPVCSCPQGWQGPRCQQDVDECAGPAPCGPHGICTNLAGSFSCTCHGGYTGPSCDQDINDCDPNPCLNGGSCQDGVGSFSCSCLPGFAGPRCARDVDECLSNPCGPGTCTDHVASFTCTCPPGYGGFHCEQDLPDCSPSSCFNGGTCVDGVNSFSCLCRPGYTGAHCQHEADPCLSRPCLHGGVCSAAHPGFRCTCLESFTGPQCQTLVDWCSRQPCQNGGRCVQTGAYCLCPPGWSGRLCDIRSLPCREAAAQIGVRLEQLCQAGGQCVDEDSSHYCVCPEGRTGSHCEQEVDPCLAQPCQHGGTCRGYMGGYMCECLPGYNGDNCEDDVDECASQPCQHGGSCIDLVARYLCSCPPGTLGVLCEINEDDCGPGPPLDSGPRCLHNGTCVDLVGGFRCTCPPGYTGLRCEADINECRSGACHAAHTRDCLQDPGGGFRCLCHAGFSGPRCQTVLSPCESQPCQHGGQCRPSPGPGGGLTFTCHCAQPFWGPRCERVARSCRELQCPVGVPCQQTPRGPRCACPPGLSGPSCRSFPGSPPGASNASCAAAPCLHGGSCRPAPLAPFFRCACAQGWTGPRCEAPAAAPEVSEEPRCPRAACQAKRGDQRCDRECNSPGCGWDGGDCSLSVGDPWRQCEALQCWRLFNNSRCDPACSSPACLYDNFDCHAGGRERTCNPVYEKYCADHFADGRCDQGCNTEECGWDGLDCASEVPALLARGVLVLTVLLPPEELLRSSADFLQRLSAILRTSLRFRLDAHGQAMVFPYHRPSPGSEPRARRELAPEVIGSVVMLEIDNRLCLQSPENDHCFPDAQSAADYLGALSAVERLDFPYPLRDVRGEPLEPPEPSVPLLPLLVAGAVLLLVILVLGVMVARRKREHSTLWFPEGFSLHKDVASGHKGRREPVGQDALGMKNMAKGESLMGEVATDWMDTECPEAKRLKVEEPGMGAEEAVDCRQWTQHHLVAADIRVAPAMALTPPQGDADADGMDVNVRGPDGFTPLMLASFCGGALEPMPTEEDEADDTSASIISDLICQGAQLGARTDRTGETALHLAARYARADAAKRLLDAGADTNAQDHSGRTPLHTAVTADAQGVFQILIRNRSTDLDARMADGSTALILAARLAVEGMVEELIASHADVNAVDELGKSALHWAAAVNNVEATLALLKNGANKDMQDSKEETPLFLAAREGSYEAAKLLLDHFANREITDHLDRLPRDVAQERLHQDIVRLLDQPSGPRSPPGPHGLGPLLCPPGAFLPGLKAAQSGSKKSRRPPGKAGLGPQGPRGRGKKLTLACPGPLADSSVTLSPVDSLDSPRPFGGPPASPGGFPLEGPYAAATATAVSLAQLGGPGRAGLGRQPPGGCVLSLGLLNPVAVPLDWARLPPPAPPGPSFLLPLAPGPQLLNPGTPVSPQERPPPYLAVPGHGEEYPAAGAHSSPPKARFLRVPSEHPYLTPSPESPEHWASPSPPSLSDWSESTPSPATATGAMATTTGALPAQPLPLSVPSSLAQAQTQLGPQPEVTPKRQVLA

In the case of `CC(C)[C@@H](OCc1ccccc1)[C@H](C)C=NOC[C@@H](C)[C@H](OCc1ccccc1)C(C)C`, the composite z-score is 0.341 in [1]; -0.218 in assay [5]; -0.0862 in [7]; 0.367 in [8]; 0.421 in [9]; -0.0234 in assay [10]. The z-score in assay [2] is 0.0268 (inactive); in [3], 0.893 (inactive); in assay [4], 0.338 (inactive); in assay [6], 0.413 (inactive).
`CC(CCN1CCc2nc(-c3ccccc3)c(-c3ccccc3)cc2C1)=NO[C@@H](C)c1cn([C@H](CO)Cc2ccccc2)nn1`: the composite z-score was 0.747 in assay [1]; 0.272 in assay [5]; -0.037 in [7]; 0.549 in [8]; -0.474 in [9]; -0.0172 in [10]. Moreover, the z-score was -2.46 (inactive) in assay [2], -2.24 (inactive) in assay [3], -4.45 (inactive) in assay [4] and -0.966 (inactive) in [6].
As for `Cn1cccc1C(O)C1C=CC2C(=O)NC(=O)C2N1Nc1ccccn1` (stereo not given), the composite z-score in assay [1] is 0.408; in assay [5] it was -0.503; in assay [7], -0.19; in assay [8] it was -0.0645; in [9] it was -0.929; in assay [10] it was 0.0865. Further, the z-score was 0.0886 (inactive) in assay [2], 1.23 (inactive) in [3], 0.0533 (inactive) in assay [4] and -0.975 (inactive) in assay [6].
For the molecule `O=C1C2=CC[C@H]3C(=O)N(Cc4ccc5c(c4)OCO5)C(=O)[C@H]3[C@H]2[C@H](O)[C@@H]2O[C@H]12`, the composite z-score in assay [1] is -1.05; in assay [5], 0.24; in [7], -0.166; in assay [8], 0.616; in [9], 0.632; in [10], 0.0083. In addition, the z-score in assay [2] was -0.108 (inactive); in assay [3], -0.682 (inactive); in assay [4], -0.611 (inactive); in assay [6] it was 0.347 (inactive).
For the molecule `C#CCCCON=C1C[C@@H](O)[C@@H](O)[C@@H]2[C@@H]3C(=O)N(c4cccc(Oc5ccccc5)c4)C(=O)[C@@H]3CC[C@@H]12`, the composite z-score in [1] is 0.678; in assay [5], 2.51; in [7], -0.0961; in assay [8], 0.376; in [9], 1.1; in assay [10] it was 0.0675. In addition, the z-score is 0.71 (inactive) in assay [2], 0.329 (inactive) in assay [3], -0.426 (inactive) in assay [4] and 0.303 (inactive) in assay [6].
`COc1ccc(CCNC(=O)[C@@H]2c3ccccc3C(=O)N(c3ccc(C)cn3)[C@H]2c2ccc(CO)cc2)cc1`: the composite z-score is 0.11 in [1]; 3.23 in [5]; 0.121 in assay [7]; -1.16 in assay [8]; -1.21 in assay [9]; -0.404 in assay [10]. Besides, the z-score is -1.5 (inactive) in [2], -0.436 (inactive) in [3], -1.15 (inactive) in assay [4] and 0.604 (inactive) in assay [6].
Turning to `COCCNC(=O)OCC1CCCC2(CC(OC(=O)NCCc3ccc(F)cc3)CC(CCC(=O)N[C@@H](C)C(=O)OC)O2)O1` (stereo not given in full), the composite z-score is 1.5 in assay [1]; 0.876 in assay [5]; -0.0845 in assay [7]; 0.403 in [8]; 1.08 in assay [9]; 0.433 in assay [10]. Moreover, the z-score in assay [2] is 0.104 (inactive); in assay [3] it was -0.0142 (inactive); in assay [4], 0.647 (inactive); in assay [6], 0.0947 (inactive).
Turning to `COC(=O)[C@H](C)NC(=O)CCC1CC(OC(=O)NCCc2ccc(F)cc2)CC2(CCCC(COC(=O)NCCc3ccc(Cl)cc3)O2)O1` (stereo not given in full), the composite z-score in assay [1] is 1.24; in assay [5], 2.39; in assay [7], -0.0237; in [8] it was 0.244; in [9], 1.12; in assay [10] it was -0.0989. Moreover, the z-score was 0.86 (inactive) in [2], 0.812 (inactive) in assay [3], 1.2 (inactive) in [4] and 0.126 (inactive) in assay [6].
In the case of `COC(=O)[C@@]1(Cc2ccccc2)[C@H]2c3cc(C(=O)N4CCCC4)n(Cc4ccccn4)c3C[C@H]2CN1C(=O)c1ccccc1`, the composite z-score in [1] was found to be 1.57; in assay [5] it was 4; in assay [7] it was 0.614; in assay [8] it was 0.856; in assay [9], 1.14; in [10] it was 0.211. In addition, the z-score in assay [2] is 0.263 (inactive); in [3], 0.296 (inactive); in assay [4], 0.513 (inactive); in [6], -0.301 (inactive).
For the molecule `CO[C@H]1O[C@H](CO)[C@@H](OC(=O)Nc2ccc3c(c2)OCO3)[C@H](OC(=O)Nc2ccccc2-c2ccccc2)[C@@H]1OC(=O)Nc1ccccc1-c1ccccc1`, the composite z-score in [1] is 1.54; in [5] it was 3.27; in assay [7], 0.0427; in assay [8], 0.943; in [9], 1.07; in assay [10], -0.0179. Besides, the z-score in assay [2] is 2.12 (inactive); in assay [3], 1.8 (inactive); in assay [4] it was 0.91 (inactive); in assay [6], 0.39 (inactive).
As to `COC(=O)CC=C[C@@H](C)[C@@H](C=NO[C@H](C)c1cn([C@@H]2COC[C@H]2O)nn1)OC`, the composite z-score is 1.35 in assay [1]; 0.965 in [5]; -0.156 in assay [7]; 0.359 in [8]; 0.484 in assay [9]; 0.0009 in [10]. Further, the z-score was 0.212 (inactive) in [2], 0.189 (inactive) in assay [3], -0.266 (inactive) in [4] and 0.135 (inactive) in assay [6].
On to `COCCCNC(=O)[C@@]1(C)c2ccccc2C(=O)N(Cc2ccc(OC(F)(F)F)cc2)[C@H]1c1ccc(CO)cc1`, for which the composite z-score was 0.289 in assay [1]; -0.0493 in assay [5]; 0.134 in assay [7]; -0.598 in assay [8]; -0.519 in assay [9]; 0.146 in assay [10]. The z-score in assay [2] was -0.0965 (inactive); in [3], 0.203 (inactive); in assay [4] it was -0.35 (inactive); in [6] it was 0.93 (inactive).
As to `COc1ccc(O[C@H]2C=C[C@@H](c3ccccc3)O[C@@H]2COC(=O)N2CCCCC2)cc1`, the composite z-score in assay [1] is 0.38; in [5], -0.616; in assay [7], 0.0116; in assay [8] it was 0.0935; in assay [9] it was -1.08; in [10], -0.0527. In addition, the z-score in [2] was 0.523 (inactive); in assay [3], -0.897 (inactive); in [4], 0.156 (inactive); in assay [6], 0.555 (inactive).
Take `Cc1cc(C)c(-c2cc([C@H](C)ON=C3[C@H]4CCn5c(=O)n(-c6ccccc6)c(=O)n5[C@H]4[C@H](O)[C@@H]4O[C@H]34)on2)c(C)c1`: the composite z-score in [1] was 0.432; in assay [5], 1.83; in assay [7] it was -0.133; in assay [8] it was 0.627; in assay [9], 0.766; in [10], -0.0978. In addition, the z-score in assay [2] is 0.566 (inactive); in assay [3] it was -1.84 (inactive); in assay [4], 0.0884 (inactive); in assay [6] it was 0.771 (inactive).
